# Screening data (PubChem)
# Shown are actives, neighbours in structure and some others; about 4.8% of the full set was active somewhere.
# SMARCA2 activ = SMARCA2 (BRM) function activators, primary screen, cell-based, luminescence, high throughput | activation, % at 9.1 µM | 370,000 tested, 1% active | MG213 cells, MMTV-luciferase reporter, dexamethasone, overnight; in the data active = activation above about 7.8%
# ssDAF-12 act = S. stercoralis DAF-12 nuclear receptor activators, primary screen, cell-based, luminescence, HEK293, GRIP1 co-expression, lit1-tk-luc; Nuclear hormone receptor DAF-12 (Strongyloides stercoralis); HEK293 ssDAF-12/GRIP1 lit1-tk-luc reporter; % of 3 µM dafachronic acid response; activation, % at 6.8 µM; 370,000 tested, 1% active; AID 652126, 2013;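 active = activation above the mean over all tested compounds plus 3 SD, cut at about 0.9% in these data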
# hgDAF-12 ag = H. glycines DAF-12 receptor agonists, primary screen, cell-based, luminescence, HEK293, GAL4 fusion, UAS-luciferase | HEK293 GAL4-hgDAF12 UAS-luciferase reporter, agonist luminescence; normalized to butyrate control | Nuclear hormone receptor DAF-12 (Heterodera glycines), GAL4 fusion | activation, % at 6.8 µM | 370,000 tested, 1.8% active;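 active = activation above a cutoff set at the mean of all screened compounds plus 3 SD, cut at about 10% in these data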
# hcDAF12 agonist = H. contortus DAF-12 nuclear receptor activators, primary screen, cell-based, luminescence, HEK293, lit1-tk-luc reporter; 370,000 tested, 1.4% active; AID 652067, 2013; HEK293 hcDAF-12 lit1-tk-luc reporter; 0% DMSO, 100% Δ7-dafachronic acid; activation, % at 6.8 µM;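 active = activation above the mean of all tested compounds plus 3 SD, cut at about 5.5% in these data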
# DAX1 inh-1 = DAX1 (NR0B1) inhibitors on StAR promoter, primary screen, cell-based, luminescence, SF-1 (NR5A1), full-length DAX-1; inhibition, % at 6.8 µM; 370,000 tested, 1.1% active; HEK293T StAR-luciferase reporter, SF-1/DAX-1 repression relief;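 active = inhibition above the mean over all tested compounds plus 3 SD, cut at about 3.6% in these data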;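 also: higher inhibition means more luminescence from relief of DAX-1 repression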
# DAX1 inh-2 = DAX1 (NR0B1) inhibitors, primary screen, cell-based, HEK293, Gal4-DAX1, luciferase luminescence; Nuclear receptor subfamily 0 group B member 1 (Homo sapiens), P51843; HEK293 Gal4-DAX1 luciferase reporter; inhibition, % at 6.75 µM; 340,000 tested, 0.99% active; AID 504766, 2011;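 active = inhibition above the mean over all tested compounds plus 3 SD, cut at about 4.2% in these data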;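 also: inhibition shows as a rise in luminescence from relieved DAX1 repression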
# DAX1 inh confirm = DAX1 (NR0B1) inhibitors relieving SF-1 repression, confirmation, cell-based, luminescence, HEK293T, full-length DAX-1, SF-1 activated StAR promoter; shares compounds with DAX1 inh-1; HEK293T StAR-promoter luciferase reporter, SF-1/DAX-1 repression; inhibition, % at 6.8 µM; 2,400 tested, 87% active;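 active = inhibition above the average of every tested compound plus 3 SD, cut at about 3.8% in these data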
# SF1 mutant ctr = StAR reporter signal changes without DAX1, counter-screen for DAX1 inhibitor project, cell-based, luminescence, AF-2 mutant SF-1, transactivation; shares compounds with DAX1 inh-1; HEK293 StAR-luciferase, SF-1 AF2 mutant; inhibition, % at 6.8 µM; 2,400 tested, 78% active; AID 652136, 2013;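 active = inhibition above the mean of all tested compounds plus 3 SD, cut at about 3% in these data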
# SMARCA2 act conf = SMARCA2 (BRM) function activators, confirmation, cell-based, luminescence, triplicate; 3,500 tested, 30% active; MG213 cells, MMTV-luciferase with dexamethasone, overnight; MG213 cells expressing E1A, Rb sequestered; DMSO wells 0%, reference activator 100%; activation, % at 9.1 µM; shares compounds with SMARCA2 activ;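 active = activation above its plate's cutoff, the mean activation of tested wells plus 3 SD, cut at about 7.9% in these data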
# GAL4-VP16 Luc = GAL4-VP16 luciferase reporter activation, counter-screen for SMARCA2 (BRM) activator project, cell-based, pG5luc, luminescence, high throughput; 3,500 tested, 41% active; activation, % at 9.1 µM; HEK293 GAL4-VP16 pG5luc reporter; scaled: DMSO wells 0%, SAHA wells 100%; shares compounds with SMARCA2 activ;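 active = activation above the solvent-only control well mean plus 3 SD, averaged across control plates, cut at about 5.2% in these data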
# LXRb hcDAF ctr = LXR agonists, Gal4 luciferase reporter, confirmation, counter-screen for hcDAF-12 agonist project, cell-based, luminescence, HEK293, H. contortus campaign | shares compounds with hcDAF12 agonist | HEK293 Gal4-LXR tk-luc reporter, 24 h; normalized: DMSO 0%, positive control 100% | activation, % at 6.8 µM | 3,400 tested, under 10 active;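 active = mean percent activation of the reporter above a cutoff set as the average over tested compounds plus their standard deviation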
# Target sequence (P55055 whole entry, looked up, the tested form may be a part): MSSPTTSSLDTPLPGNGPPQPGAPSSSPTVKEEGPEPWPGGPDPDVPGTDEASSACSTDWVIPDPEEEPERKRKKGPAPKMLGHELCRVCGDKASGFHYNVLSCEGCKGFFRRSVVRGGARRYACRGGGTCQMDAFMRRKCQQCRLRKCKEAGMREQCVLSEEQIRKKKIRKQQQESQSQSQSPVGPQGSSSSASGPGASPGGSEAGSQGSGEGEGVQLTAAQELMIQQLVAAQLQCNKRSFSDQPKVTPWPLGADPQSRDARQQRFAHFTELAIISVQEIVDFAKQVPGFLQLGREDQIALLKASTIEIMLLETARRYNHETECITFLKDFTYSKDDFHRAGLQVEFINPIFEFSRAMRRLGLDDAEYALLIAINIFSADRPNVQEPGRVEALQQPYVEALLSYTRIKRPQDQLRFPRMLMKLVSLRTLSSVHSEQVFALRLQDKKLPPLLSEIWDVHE
# hcDAF12 conf = H. contortus DAF-12 receptor agonists, confirmation, cell-based, luminescence, HEK293, lit1-tk-luc, triplicate; shares compounds with hcDAF12 agonist; HEK293 hcDAF-12 lit1-tk-luc reporter; % of Δ7-dafachronic acid response; activation, % at 6.8 µM; 3,400 tested, 61% active; AID 743032, 2013;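 active = mean activation across triplicate tests above the threshold derived from the earlier primary screen, cut at about 5.5% in these data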
# Numbers stand for hits; – = inactive; · = not tested or not shown.
SMILES,SMARCA2 activ,ssDAF-12 act,hgDAF-12 ag,hcDAF12 agonist,DAX1 inh-1,DAX1 inh-2,DAX1 inh confirm,SF1 mutant ctr,LXRb hcDAF ctr,hcDAF12 conf,others
COc1ccc(NC(=O)c2[nH]c(C)c(C(C)=O)c2C)cc1,–,1.7,11.4,10.9,4.7,–,6.5,6.8,–,10.2,
CC(=O)c1c(C)[nH]c(C(=O)Nc2cccc(C)n2)c1C,–,–,11.7,6.9,11.6,–,10.7,4.7,–,–,
COc1ccc(C2=Nc3ccccc3N(C(=O)Cc3cc(OC)cc(OC)c3)C2C(=O)NC(C)C)cc1 (configuration not stated),–,0.9,12.0,6.7,6.0,·,9.8,6.4,–,5.7,
COCCOC(=O)N(C)C[C@@H]1OCCCC[C@H](C)Oc2ccc(NC(=O)Nc3ccccc3)cc2C(=O)N([C@@H](C)CO)C[C@H]1C,·,–,–,–,·,·,·,·,·,·,
Cc1ccc(-c2noc(-c3cccs3)n2)cc1,–,–,16,8.9,6.2,–,16,11,–,16,
O=C(c1ccc(Cl)c(Cl)c1)N1CCC(Oc2cccnc2)CC1,–,–,–,–,–,·,·,·,·,·,
NC(=O)c1c(NC(=O)c2cc3ccccc3o2)sc2c1CCC2,–,1.9,12.8,9.9,4.8,–,14.4,7.6,–,15.0,
CCOc1ccc(N(CC(=O)Nc2ccccc2)S(C)(=O)=O)cc1,–,–,–,–,–,–,·,·,·,·,
O=C1c2ccccc2S(=O)(=O)N1CC1CC(c2ccccc2Cl)=NO1 (configuration not stated),–,–,15.4,8.7,5.5,–,11.0,8.1,–,13.2,
O=C(Nc1ccc([N+](=O)[O-])cc1)C(=O)Nc1cccc(C(=O)O)c1,–,2.7,13.2,11.4,5.4,–,11.9,8.5,–,25.4,
COc1ccc2sc(NCc3ccccc3)nc2c1,–,–,–,7.1,6.5,–,7.1,6.6,–,–,
Cc1ccc(Oc2ccc(Cl)cc2N)cc1,–,–,–,–,–,–,·,·,·,·,
COc1ccc(-c2cc(NC=O)c3ncc(-c4ccc(OC)c(OC)c4)n3c2)c(OC)c1,11,–,–,–,6.5,·,12,–,·,·,SMARCA2 act conf=17;GAL4-VP16 Luc=11
CC1(O)C(c2ccccc2)=Nc2ccccc21 (configuration not stated),9.5,–,11.2,9.9,5.3,4.5,12.7,7.6,–,6.5,SMARCA2 act conf=11.9;GAL4-VP16 Luc=12.7
COc1cccc(N(C)C(=O)[C@@H](C2CC2)[C@@H](O)c2ccc(Cl)cc2)c1,–,–,–,–,–,·,·,·,·,·,
O=C(N/N=C/c1ccccc1Cl)c1n[nH]c2c1CCCC2,–,–,16.5,6.6,5.1,–,–,–,–,–,
O=c1oc(-c2ccc([N+](=O)[O-])cc2)nc2ccccc12,–,–,–,–,–,–,·,·,·,·,
N#Cc1ccc(/C=C(\C(=O)C(=O)O)c2ccc3ccccc3n2)cc1,–,1.2,14.8,10.1,6.8,6.0,8.2,4.4,–,8.9,
COc1ccc(CN[C@@H]2CC[C@@]34CCCN3C(=O)CCC[C@H]4C2)cc1OC,·,–,–,–,·,·,·,·,·,·,
Cc1ccc(OCC(=O)N2CCCc3ccccc32)cc1,–,–,–,–,–,–,·,·,·,·,
COc1c(O)cc2oc(-c3ccc(O)cc3)cc(=O)c2c1O,–,–,11,9.6,5.2,–,10,–,–,6.8,
O=C(Nc1ccccc1)Nc1ccc(C(=O)N2CCCC2)cc1,–,–,17.2,8.8,4.9,–,13.5,7.5,–,6.9,
CCNC(=O)Nc1ccc2c(c1)C(=O)N(C)[C@H]1CC[C@H](CC(=O)N[C@H](C)c3ccccc3)O[C@@H]1CO2,–,–,–,–,–,·,·,·,·,·,
CCOC(=O)[C@@H]1CSCCS(=O)(=O)N1Cc1ccccc1,–,–,–,–,–,·,·,·,·,·,
CNc1ccc(C=C2C=Cc3ccccc32)cc1,–,–,14.9,9.1,7.3,4.7,16.8,7.2,–,10.9,
SMILES,SMARCA2 activ,ssDAF-12 act,hgDAF-12 ag,hcDAF12 agonist,DAX1 inh-1,DAX1 inh-2,DAX1 inh confirm,SF1 mutant ctr,LXRb hcDAF ctr,hcDAF12 conf,others
CC1(C)CC(=O)C=C(c2ccc(COC(=O)c3ccc(Br)cc3)cc2)C1=O,–,–,–,–,–,·,·,·,·,·,
O=C(O)c1ccccc1NC(=O)c1cc2ccccc2oc1=O,–,–,–,–,–,–,·,·,·,·,
O=[N+]([O-])c1ccc(N/N=C/c2ccccc2O)cc1,–,–,–,–,–,–,·,·,·,·,
N/C(=N\O)c1ccccc1-n1cccc1,–,–,–,–,–,–,·,·,·,·,
Cc1sc2nc(SCC(=O)Nc3ccc(Cl)c(C(=O)O)c3)[nH]c(=O)c2c1C,8.8,–,17,–,6.0,–,12,9.5,·,·,SMARCA2 act conf=9.2;GAL4-VP16 Luc=8.9
O=C(Cc1c[nH]c2ccccc12)Nc1ccc(Nc2cccnc2)c(-c2ccc(Cl)c(Cl)c2)c1,–,–,–,–,–,·,·,·,·,·,
